The supplement of paper PMC13094657
± gives the standard deviation of the averaged measurements.

What was measured:
[1] = test system: MDA-MB-231; assay: cell viability relative to vehicle unstimulated control (fraction); higher = more viable cells; settings: pre-treatment time: 18 h then 24 h IFNg/TNF
[2] = test system: MDA-MB-231; assay: kynurenine production, fold change vs DMSO IFNg/TNF control; higher = more kynurenine produced (less inhibition); settings: pre-treatment time: 18 h then 24 h IFNg/TNF
Method in brief: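 MDA-MB-231 cells were seeded in 96-well plates at 7 × 10^4/well and, 24 h later, pre-treated for 18 h with each natural product in 0.1% DMSO. They were then stimulated for 24 h at 37°C with IFNγ (1 U/ml) and TNF (6.25 ng/ml). Supernatants were treated with trichloroacetic acid and p-dimethylaminobenzaldehyde and read at 492 nm against 0–100 μM standards. Kynurenine production is expressed as fold change over cytokine-stimulated vehicle wells on the same plate and, in the first screening round, averaged across duplicate plates.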
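For cell viability relative to vehicle unstimulated control in this document: viability of the cells left after supernatant collection, read with Deep Blue dye added for 4 h, as absorbance at 570 nm minus 600 nm.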

Compound | cell viability [1] | kynurenine production [2]
C=C1C(=O)O[C@@H]2/C=C(\C)C[C@@H]3C=C(C[C@H](OC(=O)/C(C)=C\C)[C@@H]12)C(=O)O3 [Scabertopin] (compound dose: 10 uM) | 0.873 ± 0.022 | 0.182 ± 0.087
C=C(C=O)[C@H]1CC[C@H](C)[C@H]1C=O [dolichodial] (compound dose: 10 uM) | 1 ± 0.032 | 0.897 ± 0.018
CC(C)=CCC[C@@H](C)CC=O [Citronellal] (compound dose: 10 uM) | 1.067 ± 0.0084 | 1.22 ± 0.043
CC(CC(=O)C[C@](C)(O)[C@H]1CC(=O)[C@@]2(C)C3=C(C(=O)C[C@]12C)[C@@]1(C)CCC(=O)C(C)(C)[C@@H]1C[C@@H]3O)C(=O)O (some centres undefined) [Ganoderic acid N] (compound dose: 10 uM) | 1.03 ± 0.053 | 0.857 ± 0.12
Cc1cc(O)c2c(c1)C(=O)c1cc(O)cc(O[C@@H]3O[C@H](CO)[C@@H](O)[C@H](O)[C@H]3O)c1C2=O [Emodin-8-glucoside] (compound dose: 10 uM) | 0.9845 ± 0.0046 | 0.872 ± 0.14
COc1cc2cc3c4c(cc5c(c4c2cc1OC)OCO5)CCN3C [Dehydrodicentrine] (compound dose: 10 uM) | 0.946 ± 0.021 | 0.807 ± 0.12
CC(=O)O[C@@H]1[C@@H](O)[C@H](O[C@H]2CC[C@]34C[C@]35CC[C@]3(C)[C@@H]([C@@]6(C)CC[C@@H](C(C)(C)O)O6)[C@@H](O)C[C@@]3(C)[C@@H]5C[C@H](O[C@@H]3O[C@H](CO)[C@@H](O)[C@H](O)[C@H]3O)[C@H]4C2(C)C)OC[C@H]1O [Isoastragaloside II] (compound dose: 10 uM) | 0.99 ± 0.011 | 0.968 ± 0.029
